# NOTCH ag = agonists of NOTCH signaling | activation, % at 2.5 µM | hit rate 0.4% among 15,000 | NOTCH signaling luciferase reporter cells, luminescence; in the data active means activation above about 2.2%
# Nox1 inhibitor = inhibitors of human NADPH oxidase 1 (Nox1); Q9Y5S8; HT29 cells, luminol chemiluminescence ROS; inhibition, % at 6.7 µM; hit rate 0.81% among 16,000; AID 1792, 2009
# Target sequence (Q9Y5S8 whole entry, looked up): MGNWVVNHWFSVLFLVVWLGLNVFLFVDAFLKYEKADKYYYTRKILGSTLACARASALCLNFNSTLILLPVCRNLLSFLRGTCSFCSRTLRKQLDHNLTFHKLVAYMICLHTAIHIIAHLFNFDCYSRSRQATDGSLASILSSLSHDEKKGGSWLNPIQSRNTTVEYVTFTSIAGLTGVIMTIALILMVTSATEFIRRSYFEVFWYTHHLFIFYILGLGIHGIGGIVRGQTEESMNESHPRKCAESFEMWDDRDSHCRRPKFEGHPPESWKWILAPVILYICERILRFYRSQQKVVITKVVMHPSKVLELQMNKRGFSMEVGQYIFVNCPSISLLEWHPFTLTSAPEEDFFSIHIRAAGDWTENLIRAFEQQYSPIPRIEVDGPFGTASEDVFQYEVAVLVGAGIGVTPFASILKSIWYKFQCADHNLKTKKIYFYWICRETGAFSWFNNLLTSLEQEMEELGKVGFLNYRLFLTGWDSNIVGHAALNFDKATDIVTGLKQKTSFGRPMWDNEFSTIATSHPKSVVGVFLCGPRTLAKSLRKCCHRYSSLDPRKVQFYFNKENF
# Luminol counter = counter-screen for Nox1 inhibitors: inhibitors of luminol chemiluminescence; HRP/luminol/H2O2 chemiluminescence counterscreen; inhibition, % at 6.7 µM; hit rate 0.4% among 16,000; further: reference of the scale not given here
# TLR4-MyD88 inh = inhibitors of human TLR4-MyD88 binding; hit rate 0.06% among 16,000; Toll-like receptor 4 (Homo sapiens), O00206; AID 811, 2007; Cell-based TLR4-MyD88 binding inhibition assay; inhibition, % at 10 µM; in the data active means inhibition above about 45%
# OPRK1 antag MB = antagonists of human kappa opioid receptor OPRK1, Maybridge library | Kappa-type opioid receptor (Homo sapiens), P41145 | OPRK1 cells, antagonist mode, fluorescence readout | inhibition, % at 9 µM | hit rate 0.4% among 16,000 | AID 652031, 2013; in the data active means inhibition above about 50%
# * = called active by the depositor; · = no result shown. Only some compounds are listed: those with a hit (about 1.8% of all), similar ones and a draw of the others. Unless noted, no stated cut-off is given here; in the data, active means inhibition above about 75%; inactive means the rest.
SMILES,NOTCH ag,Nox1 inhibitor,Luminol counter,TLR4-MyD88 inh,OPRK1 antag MB
CCC(CO)Nc1nc2c([nH]1)c(=O)n(C)c(=O)n2C (stereo not drawn),0,94*,-7,-2,0
CC(C)(C)OC(=O)N1CCCN(c2ccc(C(F)(F)F)cc2[N+](=O)[O-])CC1,0,-59,3,-2,22
CC(=O)/C(C=Nc1ccc(F)cc1)=C(\C)O,0,-26,0,0,11
CCN(Cc1cc(OC)c(OC)c(OC)c1)S(=O)(=O)c1cc(Cl)c(Cl)cc1Cl,0,-12,-1,2,7
CCc1nc2c([nH]1)c(=O)n(C)c(=O)n2C,0,-20,-3,-2,-11
NCCNc1c([N+](=O)[O-])cc(C(F)(F)F)cc1[N+](=O)[O-],0,-44,2,11,4
O=C(Nc1cccc2[nH]ccc12)C1CCCCC1,2.3*,-13,-9,-2,11
CCOC(=O)C(C#N)=c1sc(=C(C#N)C(=O)OCC)s1,0,3,10,-2,-8
CCOc1cc(N2CCOCC2)c(OCC)cc1NS(=O)(=O)c1ccccc1,0,103*,15,-2,18
Cc1cn(CCC(=O)NCc2ccc3c(c2)OCO3)c2ccccc12,3.5*,-40,-1,-3,-27
Nc1c(C(=O)c2ccccc2)sc2nsc(SCCN3CCCC3)c12,-1,3,10,14,76*
CCOC(=O)/C(C#N)=C(\Nc1ccc(OC)cc1)SC,0,10,-5,-8,2
O=S(=O)(Nc1ccccc1N1CCOCC1)c1ccccc1,·,20,43,-18,-16
Cc1cc(NNC(=O)c2ccccc2Cl)nc2c1c(C)nn2C,-1,78*,31,5,-1
Cc1ccc(S(=O)(=O)NC(=O)Oc2ccc(-c3csnn3)cc2)cc1,0,-132,103*,11,1
O=S(=O)(Nc1ccc(N2CCCCC2)cc1)c1cc(Cl)sc1Cl,0,102*,68,1,26
CC1(C)Cc2cccc(C(=O)N3CCC(c4c[nH]c5ccccc45)CC3)c2O1,-1,-2,-2,-6,-2
O=C(NNC(=O)C(F)(F)F)c1ccc[nH]1,-1,-40,3,-2,52*
COc1ccccc1C1CCN(Cc2ccc3c(c2)CCC(C)(C)O3)CC1,0,-44,2,-2,75*
O=C(NNc1c([N+](=O)[O-])cc(C(F)(F)F)cc1[N+](=O)[O-])c1ccco1,-1,89*,0,11,-3
CCOC(=O)c1sc2nc(SCc3ccccc3)nc(-c3ccccc3)c2c1N,1,-32,-2,6,-17
Cc1ccc(NCN2C(=O)c3ccc([N+](=O)[O-])cc3C2=O)cc1,0,77*,-46,10,13
Cc1c(NC(=O)C2CCCCC2)cccc1[N+](=O)[O-],0,3,-6,-10,-10
O=S(=O)(NCCSCc1ccco1)c1ccc(Cl)cc1,-1,16,-3,6,-5
COC(=O)c1cc(S(=O)(=O)N2CCOCC2)oc1C,0,-41,4,7,-11
CC(=O)/C(C=Nc1cc(C)c(O)c(Cl)c1)=C(\C)O,0,92*,11,0,4
CCCSC(=S)c1c(C)[nH]n(-c2ccccc2)c1=O,0,6,63,2,-1
O=C(O)c1cnc(-c2ccccc2)[nH]1,0,-75,3,13,6
